# Bioassay records as filed in PubChem BioAssay.
# Most compounds without a hit are left out; they make up all but 2.6% or so of the library.
# CF NFkB block – blocks PAF-induced NF-kB reporter in cystic fibrosis cells; KKLEB NF-kB-GFP reporter, GFP fluorescence overnight; inhibition, % at 5 µM; actives 0.86% (n = 360,000);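 active = at least 50% inhibition at 5 µM, scaled per plate between neutral and stimulator controls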;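 also: PAF is a Pseudomonas aeruginosa culture filtrate used as stimulus; plate controls were PAF-stimulated DMSO wells for no effect and unstimulated DMSO wells for full effect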
# Shn3 3UTR inh – Schnurri-3 reporter inhibition in Clone20 osteoblasts; Clone20 osteoblast Shn3 3'UTR firefly luciferase, 24 h; actives 0.52% (n = 360,000); inhibition, % at 12.5 µM;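 active = mean inhibition of at least 75% with every replicate also reaching 75%; inconclusive = mean inhibition at least 75% but some replicate below; inactive = mean inhibition below 75%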;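 also: 0% = median of neutral control wells and 100% = pilot-screen positive control compound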
# Peg3 prom inh – reduces Peg3 promoter-driven luciferase expression in HeLa; HeLa PEG-Prom luciferase reporter, luminescence, overnight; inhibition, % at 20 µM; actives 1.7% (n = 360,000); AID 588405;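 active = inhibition of at least 50% at 20 µM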
# HIF-2a block – inhibitors of HIF-2a | 786-0 RCC cells HIF-2a reporter, luciferase luminescence, overnight | inhibition, % at 18.8 µM | actives 0.72% (n = 360,000) | AID 624352;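 active = inhibition of the luminescence signal of 40% or more relative to plate controls, in a single-dose primary screen at 18.75 µM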
# KKLEB cytotox – reduces viability of KKLEB cystic fibrosis airway cells; KKLEB CF airway cells viability, ATPlite luminescence, overnight; stronger effect = lower value; cells stimulated with P. aeruginosa culture filtrate; activity change (cytotoxicity), % at 5 µM; actives 0.36% (n = 360,000); AID 602141;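 active = corrected activity change at or below -50% at 5 µM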
# An asterisk follows results filed as active; ? = inconclusive; nt = no result shown.
SMILES,CF NFkB block,Shn3 3UTR inh,Peg3 prom inh,HIF-2a block,KKLEB cytotox
CCCOc1ccc(-c2nnc(-c3ccncc3)o2)cc1,0,-93,-281,-167,-53*
Nc1ccc(-c2cnc(N)c(C(=O)c3cccnc3)n2)cn1,81*,20,46,20,10
Cc1ccc(-c2csc(/C(C#N)=C/Nc3ccc4c(c3)OCCO4)n2)cc1,68*,3,31,-5,-66*
COc1ccc(NC(=O)c2ccc(C)cc2)cc1,-8,-9,-102,-100,-4
O=C(/C=C/c1ccc(S(=O)(=O)N2CCOCC2)cc1)N1CCN(c2ccccc2)CC1,11,47,66*,14,0
CCC(C)NCCCOc1ccc(Cl)cc1C(C)(C)C (stereo unspecified),5,-11,-3,9,-2
CC1CCN(C(=O)COC(=O)c2ccc([N+](=O)[O-])o2)CC1,21,1,19,-11,8
CCn1cc(C(=O)NCc2ccco2)c(=O)c2cc(S(=O)(=O)N3CCC(C)CC3)ccc21,-16,22,18,29,-5
Cc1cccn2c(=O)c3cc(C(=O)NCc4ccco4)c(=N)n(CCc4ccccc4)c3nc12,-71,-16,13,11,-11
CCN(CC)CC(O)Cn1c(C)c(-c2ccccc2)c2cc([N+](=O)[O-])ccc21 (stereo unspecified),-2,-5,75*,-8,-14
CCCCN(CC)S(=O)(=O)c1ccc(C(=O)N(CCCN(C)C)c2nc3cc(C)cc(C)c3s2)cc1,8,11,103*,21,-24
CN(Cc1ccccc1)c1nc(-c2ccc([N+](=O)[O-])cc2)nc2ccccc12,12,24,8,-2,-8
O=c1c2ccccc2nnn1Cc1ccc2ccccc2c1,4,-1,-60,-130,-3
Cc1ccc(CN2C3=NCCCN3c3ccccc32)cc1,12,41,15,17,2
O=C1NC[C@@H](c2ccccc2)OC(=O)[C@H](Cc2ccc(F)cc2)C/C=C\C[C@H]1CC(=O)N(CCO)Cc1ccccc1,0,20,26,8,-5
CCOC(=O)COc1ccc(S(=O)(=O)N2CCN(C(=O)OCC)CC2)cc1,2,3,9,17,-6
COc1ccc2[nH]c(-c3cccc(F)c3)cc(=O)c2c1,56*,-20,-249,-127,-10
CS(=O)(=O)Nc1cccc(NC(=O)c2cccc3c(-c4cccc(C(N)=O)c4)coc23)c1,15,-1,42,-118,-7
C=CCn1c(C)cc(C2=NNC(=NC(C)(C)C)SC2)c1C,-4,11,43,49*,-10
COC(=O)c1ccc(N=c2sc(C(=O)OC)cc(=O)n2C)cc1,9,-18,33,25,-6
Cn1cnc(NCc2ccccc2)c1[N+](=O)[O-],-1,-63,24,14,11
COc1cc(NC(=O)c2cc(-c3ccccc3)on2)cc(OC)c1OC,7,-5,5,-20,-7
O=C1C=C(c2ccccc2)C(c2ccccc2)C1O (stereo unspecified),18,-10,-1,4,-29
COc1ccc(/C=N/NC(=O)c2cccc(NC(C)=O)c2)c(OC)c1,2,-3,14,0,-6
CCOC(=O)c1sc(NC(=O)CCCCCN2C(=O)c3cccc4cccc(c34)C2=O)nc1C,39,18,41,4,-53*
SMILES,CF NFkB block,Shn3 3UTR inh,Peg3 prom inh,HIF-2a block,KKLEB cytotox
Cc1ccc2oc(NC3=NC4(CCCC4)C4=C(CCCC4=O)N3)nc2c1,-66,7,17,5,2
CCc1ccc(-c2nc(CSCC(=O)N3CCN(c4ccccn4)CC3)c(C)o2)cc1,-22,18,45,58*,10
Cc1ccc(NC(=O)Cn2ccc([N+](=O)[O-])n2)cc1Cl,-4,-8,-1,-1,6
COc1ccc(NC(=O)CSc2ncnc3c2sc2ccccc23)c(OC)c1,53*,5,45,15,-55*
Cn1c[n+](C)cc1-c1ccc(/C(N)=N/O)cc1,11,2,-3,14,4
CC(=O)Nc1ccc(NC(=O)Cn2cnc(S(=O)(=O)N3CCOCC3)c2)cc1,-9,4,7,2,17
O=C1/C(=C/c2ccc3c(c2)OCO3)SC(=S)N1CCC(=O)N(CCO)c1ccccc1,-39,-59,20,43*,9
COc1cc(C(=O)Oc2cccc(Nc3ncnc4ccccc34)c2)cc(OC)c1OC,-1,69,62*,-47,6
CCCOc1ccc(-c2nn(-c3ccccc3)cc2/C=C2\SC(N)=NC2=O)cc1,11,-5,11,9,-3
Cc1ccc(-c2cc(C(=O)Nc3ccccc3C(N)=O)c3ccccc3n2)o1,-12,17,52*,7,-11
Cc1ccc(Nc2c(-c3ccccn3)nc3cccc(C)n23)cc1,24,90*,35,29,-35
Nc1nc(NCCO)nc(NCC2CCCO2)c1[N+](=O)[O-] (stereo unspecified),18,2,17,6,4
CCOC(=O)c1c(C)oc2c1C(=O)c1ccccc1C2=O,76*,20,33,-88,-24
CC(C)(C)C(=O)N1CCN(c2ccnc3cc(Cl)ccc23)CC1,16,20,24,29,-4
COc1ccc(/C=C2\C(=O)N(c3c(Cl)cc(Cl)cc3Cl)N=C2NC(=O)c2cccc([N+](=O)[O-])c2)cc1,-15,63,77*,45*,-1
O=C(O)c1cccc(N2C(=O)C=CC2=O)c1,-5,-6,13,15,-1
Cc1cc(C)cc(N2C(=O)C=CC2=O)c1,89*,94*,106*,-36,-34
Oc1ccc2sc(-c3ccccc3O)c(-c3ccc(OCCN4CCCCC4)cc3)c2c1,nt,nt,nt,-3,nt
COC(=O)c1cnc(Nc2nc(C(N)Cc3ccc(Cl)cc3)cs2)nc1C(F)(F)F (stereo unspecified),16,-2,96*,17,-16
Cc1c(CC(=O)NCC(=O)NCC(=O)N[C@@H](Cc2ccccc2)C(=O)O)c(=O)oc2c(C)c(O)ccc12,22,-8,-1,1,-8
COc1ccccc1C(CNC(=O)CNC(=O)c1ccc(C)c(C)c1)N1CCCC1 (stereo unspecified),24,19,3,12,-3
COc1ccc2c(c1)c1nc3ccccc3nc1n2CC(=O)OC(C)C,23,-12,55*,-2,-56*
CCOC(=O)c1cc(NC(=O)c2ccc(C)cc2)c(=O)oc1C(F)(F)F,-16,-35,-19,-40,3
CCn1c2ccccc2c2cc(N=C3SC(CC(=O)Nc4ccccc4)C(=O)N3C)ccc21 (stereo unspecified),56*,9,11,20,-52*
Cn1nnnc1SCc1nc2scc(-c3ccccc3)c2c(=O)[nH]1,-6,10,2,-42,-5
CCOc1ccc(-n2c(SCC(=O)Nc3ccc(Br)cc3)nc3n[nH]c(C)c3c2=N)cc1,17,56,33,11,-32
